High-throughput results from PubChem.
This excerpt belongs to a sample that is enriched for hits.
Dicer inh – inhibitors of human Dicer processing of pre-microRNA. Q9UPY3. cat-ELCCA pre-miR-21 Dicer processing, chemiluminescence; active compounds read high. z-score at 25 µM. hit rate 6% among 47,000. AID 1347074; in the data active = z-score above about 3, passing the limit was not always enough;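 note: plate controls were vehicle for no effect and no enzyme for full effect; higher signal means more uncleaved substrate so more Dicer inhibition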
An asterisk follows results filed as active.

SMILES	Dicer inh
C#CCOc1ccc(C2C3=C(CCCC3=O)N(C)C3=C2C(=O)CCC3)cc1	1.1
O=C(O)c1ccc2c(=O)n3c4ccccc4nc3c3ccc(C(=O)O)c1c23	3.1*
Cc1cc(F)ccc1S(=O)(=O)Nc1ccc2oc(C)c(C(=O)OC(C)C)c2c1	-0.11
Clc1ccc(Sc2c(-c3ccccc3)nc3sccn23)cc1	0.4
Cc1ccc(C2CC(C(F)(F)F)n3nc(C(=O)N4CCCCC4)c(Cl)c3N2)cc1 (centres undefined)	0.49
Cc1cc(=O)[nH]c(SCc2nc3ccccc3n2C)n1	0.1
NC(=O)C1CCN(c2cc(C(F)(F)F)ccn2)CC1	0.28
CCOC(=O)C(NC(C)=O)(NC1CCCCC1)C(F)(F)F (centres undefined)	0.24
COc1oc(-c2ccc(C)cc2)nc1C(F)(F)F	4.3*
CCN1C(=O)C2(/C(=C(/O)c3ccc(Cl)cc3)C(=O)C(=O)N2CCN2CCOCC2)c2ccccc21 (centres undefined)	1.2
COc1ccc(NC(=O)c2cccc3c2-c2ccc(I)cc2C3)cc1	-0.13
Nc1ccc(CCc2nc3cc(N)ccc3o2)cc1	3.9*
c1ccc(-c2nnc(-c3ccccc3)o2)cc1	1.1
CCOC(=O)c1c(C)n(C)c2ccc(OCC(O)CN3CCOCC3)cc12 (centres undefined)	1.9
O=C(OCc1ccc(Cl)cc1)c1cnc(Sc2ccc(Cl)cc2)nc1C(F)(F)F	-4
COc1ccc(/C=N/NC(=O)c2sc(=S)n(-c3ccccc3)c2N)cc1	-0.24
CC(=O)OC[C@@H](OC(C)=O)[C@@H](OC(C)=O)C1OC(=O)C2N(C(C)=O)[C@H]1SC2(C)C (some centres undefined)	-0.11
Cc1cc(Cl)ccc1Nc1nnc(-c2ccccc2Cl)s1	-1.5
O=C1C=C(NC2Cc3ccccc3C2)CC(c2ccc(F)cc2)C1 (centres undefined)	-0.85
COC(=O)c1ccc(N2C(=O)CSC2c2ccc(OC)cc2)cc1 (centres undefined)	7
O=C(O/N=C(\Cn1nnc(N2CCCCC2)n1)c1ccc(Cl)cc1)c1ccc(Cl)cc1Cl	0.72
COc1ccc(OC)c(Nc2nc(-c3ccncc3)cs2)c1	1.7
CN(C)/C=C/C(=O)c1cccc(Cl)c1F	1
CC1=C(C(=O)OC2CCCC2)C(c2ccccc2C)C2=C(CC(C)(C)CC2=O)N1 (centres undefined)	-0.83
CCOC(=O)NNC(=S)Nc1ccccc1	1.6
SMILES	Dicer inh
Cc1nonc1NC(=O)N1CCOCC1	5.9*
Cc1c(C(=O)N(Cc2cccs2)C2CCS(=O)(=O)C2)oc2ccccc12 (centres undefined)	1.7
CCCCC(=O)N(c1ccc2oc(=O)sc2c1)S(=O)(=O)c1cc(OC)ccc1OC	5.2*
COc1ccccc1-c1nc2ccc(Cl)cc2c(=O)o1	-1.8
COC(=O)C1=C(C)NC2=C(C(=O)c3ccccc32)C1c1ccc(O)c(Cl)c1 (centres undefined)	-0.07
Cc1ccc(-c2nc(-c3ccccn3)no2)c(Cl)c1	-0.73
Clc1cccc(Cl)c1Cn1nnc(N2CCOCC2)n1	-0.27
COc1ccc(Br)c(C(=O)NN)c1	0
Nc1ccc(Cl)c(-c2nc3cc(Cl)ccc3o2)c1	1.8
CCOC(=O)c1cc2cc(OCc3ccccc3)ccc2n1C(=O)c1ccccc1C(=O)O	3.1*
COc1ccc(C2C(C#N)=C(N)Oc3c2ccc2ccccc32)cc1OC (centres undefined)	-0.11
COC(=O)C1=C(C)NC2=C(C(=O)CC(C)(C)C2)C1c1ccc(OC)cc1OC (centres undefined)	-1.2
CC(C)CNS(=O)(=O)c1cccc2c(N)cccc12	-2.1
COc1ccc(C2C(C#N)=C3N=C(N)c4ccccc4N3C3=C2C(=O)CC(C)(C)C3)cc1 (centres undefined)	-1.2
O=C(Nc1nccs1)c1ccc2noc(-c3ccccc3)c2c1	-2.1
COCCCNC(=S)NNC(=S)Nc1ccccc1	3.6*
COc1ccc(C2c3c(oc4cc(C)c(C)cc4c3=O)C(=O)N2c2ccccn2)cc1 (centres undefined)	-0.09
CSc1scc2c1/C(=N/OC(=O)c1cccc(C(F)(F)F)c1)CC(C)(C)C2	-0.09
Cn1nc([N+](=O)[O-])nc1Sc1nnc(-c2ccccc2Br)o1	-0.73
CCCC(=O)N1c2cc(C)ccc2C(=C2SC(C(=O)OC)=C(C(=O)OC)S2)C(=S)C1(C)C	2
O=C1CC(NCCc2c[nH]c3ccccc23)C(=O)N1c1cccc(Cl)c1 (centres undefined)	0.63
Cc1cccc(C)c1NC(=O)NCCCO	1.1
CCOC(=O)C(OC(=O)Nc1ccccc1)C(OC(=O)Nc1ccccc1)C(=O)OCC (centres undefined)	1.9
COc1ccccc1NS(=O)(=O)c1sc2ccc(Cl)cc2c1C	3.3*
Cc1nc(-c2ccc(C(F)(F)F)cc2)sc1Br	18*
SMILES	Dicer inh
C=CCN1C(=O)C(O)(CC(=O)c2ccc(CC)cc2)c2cc(Br)ccc21 (centres undefined)	1.6
CCC(=O)N1c2ccccc2-c2nnc(SC)nc2OC1c1ccc(C(=O)O)cc1 (centres undefined)	0.34
O=C(O)[C@@H](Cc1ccccc1)NC(=O)C(Cl)(Cl)Cl	0.15
S=C(Nc1ccccc1Cl)N1CCc2ccccc2C1	-0.33
O=C1Nc2ccccc2/C1=C/c1c(Sc2ccc(Cl)cc2)nc2sccn12	5.7*
O=C(CN1C2=NCCN2c2ccccc21)c1ccc(F)cc1	-0.27
O=c1nc(N2CCOCC2)nc(Nc2ccccc2)[nH]1	8.3*
CCc1ccc(O)c(C(=O)c2cnc3cc(-c4ccccc4)nn3c2)c1	-2.9
C[C@@H](NCCc1ccc(O)cc1)[C@@H](O)c1ccc(O)cc1	9.7*
CN(C)CCC(=O)c1ccc2c(c1)OCCO2	-0.03
O=C(CSc1nc2ccccc2nc1N1CCCCC1)NC1CCCCC1	1.6
CCOc1ccc(S(=O)(=O)Nc2cnc3ccccc3c2)cc1	-2.8
CC(=O)Oc1ccc2c(=O)c(Oc3ccccc3Br)coc2c1	-0.7
CN(C)/C=C(\C#N)c1ccc(OCc2ccc(Cl)c(Cl)c2)cc1	1.3
CC(C)(C)C(=O)O/N=C(/c1cccs1)C(C)(C)C	0.1
O=C(CSc1nnc2sc3ccccc3n12)NC(=O)Nc1ccccc1	-0.97
COc1ccc(C(=O)CSc2nnc3n2CCCN3C(=O)c2cccc([N+](=O)[O-])c2)cc1	3
CS(=O)(=O)c1sc(NC(=O)Nc2ccc(Cl)cc2)c2c1C=CCC2	3.3*
COc1ccc(OC)c(NS(=O)(=O)c2ccc(Cl)cc2)c1	1.2
CN(C)CCCN1C(=O)C(=O)/C(=C(\O)c2ccccc2)C12C(=O)N(C)c1ccccc12 (centres undefined)	1.8
Cc1cc(C)nc(Nc2nc3ccccc3o2)n1	4.6*
CCOc1ccc(N2CC(O)=C(c3nc4ccccc4c(=O)[nH]3)C2=N)cc1	1.1
O=C(c1ccccc1)c1cc(Cl)ccc1NC(=S)Nc1ccc(F)cc1	-0.55
COc1ccc(S(=O)(=O)NC2CCSC2=O)cc1 (centres undefined)	3.7*
O=C(Nc1nc(-c2ccccc2)cs1)C1CC1	6.7
Cc1ccc(-c2cc(C(=O)O)c3ccccc3n2)s1	-0.52
Cc1sc2nc(C)n(/N=C/c3ccc4c(c3)OCO4)c(=O)c2c1C	6.4*
COC(=O)CCCCCCCC(=O)Nc1nccs1	0.08
